# In the supplement of paper PMC10849652:
# Of roughly 7,900 targets only a part is listed; those with a hit were picked by preference. About 0.6% of all pairs of compound and target were hits. Unmarked numbers belong to inactive results.
# Compound: COc1cc2nc(-c3cc(F)ccc3O)nc(N[C@@H]3CNC[C@H]3C(C)(C)O)c2cc1OC
# Experiment: log2 fold change, soluble protein after heating vs DMSO (PISA); higher = thermal stabilisation; K562 cells, 10 uM, 30 min; active = over 0.2 and 3.5 SD of the protein, either way, in both replicates (recomputed)
# How it was run: (§1)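 Soluble protein was quantified by TMTpro 16plex LC-MS/MS after channel sums were equalised. It was obtained as the supernatant after 21,000xg for 90 min from pooled aliquots of K562 cells (2×10^6 cells/mL, 10 μM compound, 30 min) heated for 3 min across 48°C-58°C and extracted in PBS with 0.5% NP-40 at 4°C. Thermal stability values are relative to control samples and come from duplicates. They are given as log2 fold changes.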
# UniProt Q15904, sequence (Q15904 whole entry, looked up): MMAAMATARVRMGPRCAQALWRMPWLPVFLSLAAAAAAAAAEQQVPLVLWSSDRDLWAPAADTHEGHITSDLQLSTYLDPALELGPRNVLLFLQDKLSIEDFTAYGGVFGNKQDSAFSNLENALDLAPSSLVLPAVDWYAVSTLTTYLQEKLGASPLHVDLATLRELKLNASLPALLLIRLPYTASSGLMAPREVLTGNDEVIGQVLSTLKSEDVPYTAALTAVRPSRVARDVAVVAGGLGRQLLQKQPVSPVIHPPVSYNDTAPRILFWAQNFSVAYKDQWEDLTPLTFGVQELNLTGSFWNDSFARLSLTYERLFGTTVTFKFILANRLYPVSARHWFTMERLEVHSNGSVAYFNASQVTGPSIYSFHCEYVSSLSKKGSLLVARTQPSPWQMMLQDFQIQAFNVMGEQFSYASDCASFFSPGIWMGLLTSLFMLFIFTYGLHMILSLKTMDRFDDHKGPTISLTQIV
# UniProt P33121, sequence (P33121 whole entry, looked up): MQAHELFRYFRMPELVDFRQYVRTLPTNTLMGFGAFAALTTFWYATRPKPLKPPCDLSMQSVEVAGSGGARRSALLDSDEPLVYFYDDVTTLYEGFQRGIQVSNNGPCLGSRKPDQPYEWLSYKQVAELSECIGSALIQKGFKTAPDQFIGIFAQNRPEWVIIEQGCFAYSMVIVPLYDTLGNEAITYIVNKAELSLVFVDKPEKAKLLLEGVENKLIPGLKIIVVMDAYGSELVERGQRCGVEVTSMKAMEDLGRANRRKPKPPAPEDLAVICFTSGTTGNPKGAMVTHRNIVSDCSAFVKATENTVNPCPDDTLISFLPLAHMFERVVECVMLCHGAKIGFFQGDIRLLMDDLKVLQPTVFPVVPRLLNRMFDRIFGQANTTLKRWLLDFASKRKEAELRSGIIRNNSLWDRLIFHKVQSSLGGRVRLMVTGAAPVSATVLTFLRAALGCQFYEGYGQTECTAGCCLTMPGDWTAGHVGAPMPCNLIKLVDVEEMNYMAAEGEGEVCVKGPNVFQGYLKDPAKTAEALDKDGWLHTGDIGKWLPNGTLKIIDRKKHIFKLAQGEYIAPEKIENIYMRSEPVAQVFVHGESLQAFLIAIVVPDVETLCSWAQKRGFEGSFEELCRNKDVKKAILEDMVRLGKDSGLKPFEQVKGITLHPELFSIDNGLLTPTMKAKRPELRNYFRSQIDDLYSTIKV
# UniProt P11766, sequence (P11766 whole entry, looked up): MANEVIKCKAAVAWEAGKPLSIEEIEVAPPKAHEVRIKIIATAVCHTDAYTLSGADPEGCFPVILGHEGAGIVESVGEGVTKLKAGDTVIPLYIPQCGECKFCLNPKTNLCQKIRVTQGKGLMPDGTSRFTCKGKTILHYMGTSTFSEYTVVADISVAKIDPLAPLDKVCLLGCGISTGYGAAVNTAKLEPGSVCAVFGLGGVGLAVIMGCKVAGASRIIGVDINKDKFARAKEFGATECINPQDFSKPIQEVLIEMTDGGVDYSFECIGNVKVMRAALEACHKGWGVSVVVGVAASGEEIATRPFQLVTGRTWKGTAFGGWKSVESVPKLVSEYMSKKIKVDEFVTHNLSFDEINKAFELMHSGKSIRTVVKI
# UniProt O14981, sequence (O14981 whole entry, looked up): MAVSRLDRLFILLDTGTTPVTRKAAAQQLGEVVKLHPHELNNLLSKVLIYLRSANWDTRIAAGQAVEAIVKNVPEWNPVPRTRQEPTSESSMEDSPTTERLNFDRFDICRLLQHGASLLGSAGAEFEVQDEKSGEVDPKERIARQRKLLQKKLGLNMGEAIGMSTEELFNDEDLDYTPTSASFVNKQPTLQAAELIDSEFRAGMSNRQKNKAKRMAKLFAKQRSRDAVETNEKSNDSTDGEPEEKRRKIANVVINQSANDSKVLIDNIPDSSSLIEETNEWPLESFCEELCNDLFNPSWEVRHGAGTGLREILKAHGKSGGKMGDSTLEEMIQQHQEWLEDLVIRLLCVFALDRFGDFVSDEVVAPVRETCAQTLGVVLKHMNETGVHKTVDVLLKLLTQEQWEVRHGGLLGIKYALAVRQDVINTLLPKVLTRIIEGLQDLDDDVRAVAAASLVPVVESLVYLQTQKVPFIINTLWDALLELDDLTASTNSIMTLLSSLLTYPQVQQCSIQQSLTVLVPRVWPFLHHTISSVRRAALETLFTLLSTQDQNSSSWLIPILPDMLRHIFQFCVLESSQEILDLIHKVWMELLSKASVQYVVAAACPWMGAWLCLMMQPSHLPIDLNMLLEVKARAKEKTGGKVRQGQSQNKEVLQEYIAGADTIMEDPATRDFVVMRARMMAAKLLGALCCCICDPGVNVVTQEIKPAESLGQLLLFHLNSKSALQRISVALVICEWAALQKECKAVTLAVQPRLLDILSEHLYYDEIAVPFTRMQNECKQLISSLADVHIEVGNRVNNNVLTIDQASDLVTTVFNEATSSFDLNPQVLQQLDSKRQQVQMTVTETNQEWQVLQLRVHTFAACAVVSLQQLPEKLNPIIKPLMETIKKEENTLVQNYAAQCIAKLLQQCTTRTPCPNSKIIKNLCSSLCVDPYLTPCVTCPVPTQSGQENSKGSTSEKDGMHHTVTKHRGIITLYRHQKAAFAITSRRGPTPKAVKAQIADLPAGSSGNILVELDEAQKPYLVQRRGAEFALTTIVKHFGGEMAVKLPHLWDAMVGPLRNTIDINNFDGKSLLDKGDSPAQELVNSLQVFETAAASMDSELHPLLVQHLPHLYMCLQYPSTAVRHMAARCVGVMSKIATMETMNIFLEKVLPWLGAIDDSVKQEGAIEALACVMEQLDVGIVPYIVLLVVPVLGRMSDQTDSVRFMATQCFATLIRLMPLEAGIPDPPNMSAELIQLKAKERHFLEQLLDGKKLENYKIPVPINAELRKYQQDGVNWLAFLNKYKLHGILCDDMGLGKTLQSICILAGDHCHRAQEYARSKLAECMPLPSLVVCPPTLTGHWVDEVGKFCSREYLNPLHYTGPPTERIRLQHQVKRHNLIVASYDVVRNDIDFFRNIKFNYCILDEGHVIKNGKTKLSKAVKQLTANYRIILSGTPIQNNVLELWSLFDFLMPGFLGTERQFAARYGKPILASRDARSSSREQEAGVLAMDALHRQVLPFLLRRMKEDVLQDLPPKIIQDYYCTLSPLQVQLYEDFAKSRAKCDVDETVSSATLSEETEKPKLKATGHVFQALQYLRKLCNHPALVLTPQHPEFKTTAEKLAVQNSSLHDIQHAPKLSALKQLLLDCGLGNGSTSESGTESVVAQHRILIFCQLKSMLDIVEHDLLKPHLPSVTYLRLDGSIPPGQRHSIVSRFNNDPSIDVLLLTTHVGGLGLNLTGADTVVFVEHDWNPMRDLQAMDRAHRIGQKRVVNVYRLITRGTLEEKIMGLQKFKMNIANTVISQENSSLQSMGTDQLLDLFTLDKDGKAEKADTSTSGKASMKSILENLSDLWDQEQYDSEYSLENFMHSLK
# UniProt Q2TAA5, sequence (Q2TAA5 whole entry, looked up): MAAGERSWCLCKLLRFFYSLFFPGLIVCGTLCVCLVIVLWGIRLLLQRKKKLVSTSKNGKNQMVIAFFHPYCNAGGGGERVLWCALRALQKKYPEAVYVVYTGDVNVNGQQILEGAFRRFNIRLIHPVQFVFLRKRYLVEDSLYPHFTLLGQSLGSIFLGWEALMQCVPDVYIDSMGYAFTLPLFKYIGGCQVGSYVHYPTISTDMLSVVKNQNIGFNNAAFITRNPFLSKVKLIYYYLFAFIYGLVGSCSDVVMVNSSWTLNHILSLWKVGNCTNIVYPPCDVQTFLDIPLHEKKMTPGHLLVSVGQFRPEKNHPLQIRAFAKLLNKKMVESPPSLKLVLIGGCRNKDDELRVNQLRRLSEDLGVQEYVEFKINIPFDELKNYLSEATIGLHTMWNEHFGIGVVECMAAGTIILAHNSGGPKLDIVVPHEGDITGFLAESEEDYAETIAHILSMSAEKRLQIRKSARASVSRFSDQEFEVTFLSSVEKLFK
# UniProt Q9Y6H3, sequence (Q9Y6H3 whole entry, looked up): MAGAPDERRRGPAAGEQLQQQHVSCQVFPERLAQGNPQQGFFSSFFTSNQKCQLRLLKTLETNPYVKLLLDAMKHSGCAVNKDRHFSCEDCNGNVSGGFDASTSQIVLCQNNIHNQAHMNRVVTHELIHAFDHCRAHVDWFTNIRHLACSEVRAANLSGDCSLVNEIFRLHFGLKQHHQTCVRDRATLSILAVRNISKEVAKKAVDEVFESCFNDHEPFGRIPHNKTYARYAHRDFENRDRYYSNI
# UniProt O15254, sequence (O15254 whole entry, looked up): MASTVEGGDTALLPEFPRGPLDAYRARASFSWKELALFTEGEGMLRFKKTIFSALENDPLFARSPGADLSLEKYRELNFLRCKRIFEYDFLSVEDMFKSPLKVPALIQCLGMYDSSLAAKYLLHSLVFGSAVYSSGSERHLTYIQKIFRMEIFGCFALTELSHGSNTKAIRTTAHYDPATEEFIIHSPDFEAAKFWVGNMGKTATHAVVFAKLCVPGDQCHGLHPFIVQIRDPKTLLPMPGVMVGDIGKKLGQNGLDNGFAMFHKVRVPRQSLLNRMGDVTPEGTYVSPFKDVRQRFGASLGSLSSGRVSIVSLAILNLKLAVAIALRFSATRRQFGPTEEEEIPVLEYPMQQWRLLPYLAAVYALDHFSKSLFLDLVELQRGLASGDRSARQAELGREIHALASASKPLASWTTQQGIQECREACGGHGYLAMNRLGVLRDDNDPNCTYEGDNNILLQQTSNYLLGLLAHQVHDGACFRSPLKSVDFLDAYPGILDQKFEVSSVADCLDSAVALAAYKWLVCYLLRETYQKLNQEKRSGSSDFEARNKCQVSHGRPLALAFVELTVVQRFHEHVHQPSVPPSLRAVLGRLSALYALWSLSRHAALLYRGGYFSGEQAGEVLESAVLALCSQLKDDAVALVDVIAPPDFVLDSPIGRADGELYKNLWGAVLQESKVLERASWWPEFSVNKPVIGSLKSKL
# UniProt Q16864, sequence (Q16864 whole entry, looked up): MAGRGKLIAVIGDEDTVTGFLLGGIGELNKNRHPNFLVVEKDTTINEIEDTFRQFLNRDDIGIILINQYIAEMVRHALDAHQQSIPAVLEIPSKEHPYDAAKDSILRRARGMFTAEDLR
row,Target,log2 fold change
1,ARGLU1 (UniProt Q9NWB6),0.05
2,AP4S1 (UniProt Q9Y587),-0.002
3,ACTR1B (UniProt P42025),0.008
4,ALG11 (UniProt Q2TAA5),-0.003
5,AKR1C2 (UniProt P52895),-0.013
6,ATG9A (UniProt Q7Z3C6),-0.073
7,ADH5 (UniProt P11766),0.011
8,AAR2 (UniProt Q9Y312),0.104
9,APPL1 (UniProt Q9UKG1),0.079
10,ACAD9 (UniProt Q9H845),0.03
11,ACOX3 (UniProt O15254),-0.106
12,ALDH2 (UniProt P05091),-0.006
13,ARL1 (UniProt P40616),-0.042
14,AGAP3 isoform 4 (UniProt Q96P47),0.079
15,ATP1B3 (UniProt P54709),0.034
16,ATP6AP1 (UniProt Q15904),-0.068
17,ACSL1 (UniProt P33121),-0.261

row,Target,log2 fold change
1,ALDH9A1 isoform 3 (UniProt P49189),-0.01
2,BOP1 (UniProt Q14137),-0.085
3,ATF7 isoform 6 (UniProt P17544),-0.004
4,ATP6V1F isoform 2 (UniProt Q16864),-0.151
5,BTAF1 (UniProt O14981),0.093
6,AIFM2 (UniProt Q9BRQ8),0.023
7,AFG1L (UniProt Q8WV93),-0.18
8,BCCIP isoform 2 (UniProt Q9P287),0.021
9,ANXA5 (UniProt P08758),0.009
10,ADRM1 (UniProt Q16186),-0.029
11,ATP9B (UniProt O43861),0.023
12,ACSL3 (UniProt O95573),0.046
13,ATP23 (UniProt Q9Y6H3),-0.096
14,ACO2 (UniProt Q99798),0.036
15,ARFIP1 (UniProt P53367),0.042
16,AGPAT5 (UniProt Q9NUQ2),-0.111
17,AARS2 (UniProt Q5JTZ9),-0.012

# Compound: COc1cc2ncnc(Nc3ccc(F)c(Cl)c3)c2cc1OCCCN1CCOCC1 [gefitinib]
# Experiment: as above
# How it was run: as §1
row,Target,log2 fold change
1,ARGLU1 (UniProt Q9NWB6),0.212
2,AP4S1 (UniProt Q9Y587),-0.083
3,ACTR1B (UniProt P42025),0.04
4,ALG11 (UniProt Q2TAA5),0.206
5,AKR1C2 (UniProt P52895),0.044
6,ATG9A (UniProt Q7Z3C6),0.011
7,ADH5 (UniProt P11766),-0.007
8,AAR2 (UniProt Q9Y312),0.075
9,APPL1 (UniProt Q9UKG1),-0.106
10,ACAD9 (UniProt Q9H845),0.016
11,ACOX3 (UniProt O15254),0.116
12,ALDH2 (UniProt P05091),0.028
13,ARL1 (UniProt P40616),0.047
14,AGAP3 isoform 4 (UniProt Q96P47),0.28
15,ATP1B3 (UniProt P54709),0.025
16,ATP6AP1 (UniProt Q15904),-0.009
17,ACSL1 (UniProt P33121),0.024

row,Target,log2 fold change
1,ALDH9A1 isoform 3 (UniProt P49189),-0.028
2,BOP1 (UniProt Q14137),0.017
3,ATF7 isoform 6 (UniProt P17544),0.09
4,ATP6V1F isoform 2 (UniProt Q16864),0.019
5,BTAF1 (UniProt O14981),-0.045
6,AIFM2 (UniProt Q9BRQ8),0.096
7,AFG1L (UniProt Q8WV93),-0.012
8,BCCIP isoform 2 (UniProt Q9P287),0
9,ANXA5 (UniProt P08758),0.05
10,ADRM1 (UniProt Q16186),-0.055
11,ATP9B (UniProt O43861),0.101
12,ACSL3 (UniProt O95573),0.021
13,ATP23 (UniProt Q9Y6H3),-0.062
14,ACO2 (UniProt Q99798),0.008
15,ARFIP1 (UniProt P53367),-0.091
16,AGPAT5 (UniProt Q9NUQ2),0.018
17,AARS2 (UniProt Q5JTZ9),-0.002

# Compound: COc1cccc2cc(-c3nc([C@H]4CC[C@H](C(=O)O)CC4)n4ncnc(N)c34)[nH]c12
# Experiment: as above
# How it was run: as §1
row,Target,log2 fold change
1,ARGLU1 (UniProt Q9NWB6),0.031
2,AP4S1 (UniProt Q9Y587),0.036
3,ACTR1B (UniProt P42025),0.073
4,ALG11 (UniProt Q2TAA5),0.026
5,AKR1C2 (UniProt P52895),-0.012
6,ATG9A (UniProt Q7Z3C6),-0.015
7,ADH5 (UniProt P11766),0.058
8,AAR2 (UniProt Q9Y312),0.058
9,APPL1 (UniProt Q9UKG1),-0.023
10,ACAD9 (UniProt Q9H845),0.083
11,ACOX3 (UniProt O15254),0.144
12,ALDH2 (UniProt P05091),0.069
13,ARL1 (UniProt P40616),0.042
14,AGAP3 isoform 4 (UniProt Q96P47),-0.1
15,ATP1B3 (UniProt P54709),0.092
16,ATP6AP1 (UniProt Q15904),-0.057
17,ACSL1 (UniProt P33121),0.024

row,Target,log2 fold change
1,ALDH9A1 isoform 3 (UniProt P49189),0.041
2,BOP1 (UniProt Q14137),-0.012
3,ATF7 isoform 6 (UniProt P17544),0.09
4,ATP6V1F isoform 2 (UniProt Q16864),0.021
5,BTAF1 (UniProt O14981),-0.028
6,AIFM2 (UniProt Q9BRQ8),0.061
7,AFG1L (UniProt Q8WV93),0.107
8,BCCIP isoform 2 (UniProt Q9P287),0.026
9,ANXA5 (UniProt P08758),-0.032
10,ADRM1 (UniProt Q16186),-0.045
11,ATP9B (UniProt O43861),0.178
12,ACSL3 (UniProt O95573),0.037
13,ATP23 (UniProt Q9Y6H3),0.067
14,ACO2 (UniProt Q99798),0.071
15,ARFIP1 (UniProt P53367),-0.005
16,AGPAT5 (UniProt Q9NUQ2),0.071
17,AARS2 (UniProt Q5JTZ9),0.047
